# Laboratory results: PubChem BioAssay AID1159580 (chemical genetic matrix, 2015)
# Hit rate of the full screen: of about 5,500 compounds, about 2,000 (36%) were called active. Roughly 18% stayed inconclusive and do not appear here. The list shows a part of the results. Values without a mark were called inactive. No stated cut-off is given here; in the data, active means normalized growth mostly below about 0.91 (no sharp cut-off); inconclusive means no clear call, values can overlap the other calls; inactive means mostly above about 0.92.
# Test: chemical genetic growth profiling, strain panel (AID 1159580);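 further: tested at 20 µM; growth read once vehicle control cultures reached saturation at 30 °C; 1 = growth at the plate median or of vehicle wells; lower values mean less growth of the strain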
# Details: growth OD
# [1] = S. cerevisiae deletion strains, locus YDL101C, strain DUN1, hits give low values
# [2] = S. cerevisiae deletion strains, locus YHR030C, strain SLT2, hits give low values
smiles,measurement,setting,value
COc1cc2nc(-c3cccs3)oc(=O)c2cc1OC,normalized growth,"S. cerevisiae deletion strains, locus YAL013W, strain DEP1, hits give low values",0.984
same,normalized growth,"S. cerevisiae deletion strains, locus YBR229C, strain ROT2, hits give low values",0.984
same,normalized growth,[1],0.987
same,normalized growth,"S. cerevisiae deletion strains, locus YDR150W, strain NUM1, hits give low values",0.908
same,normalized growth,"S. cerevisiae deletion strains, locus YEL061C, strain CIN8, hits give low values",0.981
same,normalized growth,"S. cerevisiae deletion strains, locus YGR078C, strain PAC10, hits give low values",0.987
same,normalized growth,"S. cerevisiae deletion strains, locus YGR229C, strain SMI1, hits give low values",1
same,normalized growth,[2],0.864
same,normalized growth,"S. cerevisiae deletion strains, locus YHR087W, strain rtc3, hits give low values",0.985
same,normalized growth,"S. cerevisiae deletion strains, locus YJL187C, strain SWE1, hits give low values",0.999
same,normalized growth,"S. cerevisiae deletion strains, locus YJR043C, strain POL32, hits give low values",0.978
same,normalized growth,"S. cerevisiae deletion strains, locus YJR075W, strain HOC1, hits give low values",0.971
same,normalized growth,"S. cerevisiae deletion strains, locus YLR039C, strain RIC1, hits give low values",0.999
same,normalized growth,"S. cerevisiae deletion strains, locus YLR058C, strain SHM2 (second series), hits give low values",0.994
same,normalized growth,"S. cerevisiae deletion strains, locus YLR085C, strain ARP6, hits give low values",0.936
same,normalized growth,"S. cerevisiae deletion strains, locus YLR262C, strain YPT6, hits give low values",1.01
same,normalized growth,"S. cerevisiae deletion strains, locus YML094W, strain GIM5, hits give low values",0.978
same,normalized growth,"S. cerevisiae deletion strains, locus YMR219W, strain ESC1, hits give low values",0.994
same,normalized growth,"S. cerevisiae deletion strains, locus YMR263W, strain SAP30, hits give low values",0.9
same,normalized growth,"S. cerevisiae deletion strains, locus YMR307W, strain GAS1, hits give low values",0.945
same,normalized growth,"S. cerevisiae deletion strains, locus YNL153C, strain GIM3, hits give low values",0.971
same,normalized growth,"S. cerevisiae deletion strains, locus YNL298W, strain CLA4 (second series), hits give low values",0.993
same,normalized growth,"S. cerevisiae deletion strains, locus YNL322C, strain KRE1, hits give low values",0.984
same,normalized growth,"S. cerevisiae deletion strains, locus YNR030W, strain Alg12, hits give low values",0.983
same,normalized growth,"S. cerevisiae deletion strains, locus YPL055C, strain LGE1, hits give low values",1.11
same,normalized growth,"S. cerevisiae deletion strains, locus YPL241C, strain CIN2, hits give low values",0.976
same,normalized growth,"S. cerevisiae deletion strains, locus YPR135W, strain CTF4, hits give low values",0.879
same,normalized growth,"S. cerevisiae strains, strain wild type, hits give low values",1
Cc1ccc2nc(-c3ccc([N+](=O)[O-])o3)oc(=O)c2c1,normalized growth,"S. cerevisiae deletion strains, locus YAR019C, strain CDC15, hits give low values",0.0888 (active)
same,normalized growth,"S. cerevisiae deletion strains, locus YBL105C, strain PKC1, hits give low values",0.0913 (active)
same,normalized growth,"S. cerevisiae deletion strains, locus YBR135W, strain CKS1, hits give low values",0.193 (active)
same,normalized growth,"S. cerevisiae deletion strains, locus YBR136W, strain MEC1, hits give low values",0.181 (active)
same,normalized growth,"S. cerevisiae deletion strains, locus YBR160W, strain CDC28, hits give low values",0.231 (active)
same,normalized growth,"S. cerevisiae deletion strains, locus YDL017W, strain CDC7, hits give low values",0.259 (active)
same,normalized growth,"S. cerevisiae deletion strains, locus YDL028C, strain MPS1, hits give low values",0.595 (active)
same,normalized growth,[1],0.162 (active)
same,normalized growth,"S. cerevisiae deletion strains, locus YDL214C, strain PRR2, hits give low values",0.1 (active)
same,normalized growth,"S. cerevisiae deletion strains, locus YDR226W, strain ADK1, hits give low values",0.361 (active)
same,normalized growth,"S. cerevisiae deletion strains, locus YDR477W, strain SNF1, hits give low values",0.0976 (active)
same,normalized growth,"S. cerevisiae deletion strains, locus YER123W, strain YCK3, hits give low values",0.14 (active)
same,normalized growth,"S. cerevisiae deletion strains, locus YER133W, strain GLC7, hits give low values",0.116 (active)
same,normalized growth,"S. cerevisiae deletion strains, locus YFL009W, strain cdc4, hits give low values",0.37 (active)
same,normalized growth,"S. cerevisiae deletion strains, locus YFL029C, strain CAK1, hits give low values",0.124 (active)
same,normalized growth,"S. cerevisiae deletion strains, locus YFR019W, strain FAB1, hits give low values",0.112 (active)
same,normalized growth,"S. cerevisiae deletion strains, locus YFR028C, strain CDC14, hits give low values",0.149 (active)
same,normalized growth,"S. cerevisiae deletion strains, locus YGR040W, strain KSS1, hits give low values",0.109 (active)
same,normalized growth,"S. cerevisiae deletion strains, locus YGR052W, strain FMP48, hits give low values",0.112 (active)
same,normalized growth,"S. cerevisiae deletion strains, locus YGR092W, strain DBF2, hits give low values",0.108 (active)
same,normalized growth,[2],0.141 (active)
same,normalized growth,"S. cerevisiae deletion strains, locus YHR079C, strain IRE1, hits give low values",0.139 (active)
same,normalized growth,"S. cerevisiae deletion strains, locus YHR082C, strain KSP1, hits give low values",0.131 (active)
same,normalized growth,"S. cerevisiae deletion strains, locus YHR205W, strain SCH9, hits give low values",0.00195 (active)
same,normalized growth,"S. cerevisiae deletion strains, locus YIL147C, strain SLN1, hits give low values",0.52 (active)
same,normalized growth,"S. cerevisiae deletion strains, locus YJL095W, strain BCK1, hits give low values",0.121 (active)
same,normalized growth,"S. cerevisiae deletion strains, locus YJL157C, strain FAR1, hits give low values",0.0957 (active)
same,normalized growth,"S. cerevisiae deletion strains, locus YJR016C, strain ILV3, hits give low values",0.376 (active)
same,normalized growth,"S. cerevisiae deletion strains, locus YJR066W, strain TOR1 (second series), hits give low values",0.103 (active)
same,normalized growth,"S. cerevisiae deletion strains, locus YJR066W, strain TOR1, hits give low values",0.121 (active)
same,normalized growth,"S. cerevisiae deletion strains, locus YKL048C, strain ELM1, hits give low values",0.119 (active)
same,normalized growth,"S. cerevisiae deletion strains, locus YKL067W, strain YNK1, hits give low values",0.138 (active)
same,normalized growth,"S. cerevisiae deletion strains, locus YKL101W, strain HSL1, hits give low values",0.107 (active)
same,normalized growth,"S. cerevisiae deletion strains, locus YKL193C, strain SDS22, hits give low values",0.142 (active)
same,normalized growth,"S. cerevisiae deletion strains, locus YKL203C, strain TOR2, hits give low values",0.101 (active)
same,normalized growth,"S. cerevisiae deletion strains, locus YLR113W, strain HOG1, hits give low values",0.157 (active)
same,normalized growth,"S. cerevisiae deletion strains, locus YLR133W, strain CKI1, hits give low values",0.0945 (active)
same,normalized growth,"S. cerevisiae deletion strains, locus YLR403W, strain SFP1, hits give low values",0.000914 (active)
same,normalized growth,"S. cerevisiae deletion strains, locus YML070W, strain DAK1, hits give low values",0.12 (active)
same,normalized growth,"S. cerevisiae deletion strains, locus YMR001C, strain CDC5, hits give low values",0.127 (active)
same,normalized growth,"S. cerevisiae deletion strains, locus YMR205C, strain PFK2 (second series), hits give low values",0.11 (active)
same,normalized growth,"S. cerevisiae deletion strains, locus YMR277W, strain FCP1, hits give low values",0.124 (active)
same,normalized growth,"S. cerevisiae deletion strains, locus YNL006W, strain LST8, hits give low values",0.0975 (active)
same,normalized growth,"S. cerevisiae deletion strains, locus YNL020C, strain ARK1, hits give low values",0.105 (active)
same,normalized growth,"S. cerevisiae deletion strains, locus YNL161W, strain CBK1, hits give low values",0.142 (active)
same,normalized growth,"S. cerevisiae deletion strains, locus YNL183C, strain NPR1, hits give low values",0.118 (active)
same,normalized growth,"S. cerevisiae deletion strains, locus YNL207W, strain RIO2, hits give low values",0.12 (active)
same,normalized growth,"S. cerevisiae deletion strains, locus YNL222W, strain SSU72, hits give low values",0.101 (active)
same,normalized growth,"S. cerevisiae deletion strains, locus YNL307C, strain MCK1 (second series), hits give low values",0.1 (active)
same,normalized growth,"S. cerevisiae deletion strains, locus YOL078W, strain AVO1, hits give low values",0.164 (active)
same,normalized growth,"S. cerevisiae deletion strains, locus YOL136C, strain PFK27, hits give low values",0.19 (active)
same,normalized growth,"S. cerevisiae deletion strains, locus YOR061W, strain CKA2, hits give low values",0.0958 (active)
same,normalized growth,"S. cerevisiae deletion strains, locus YOR119C, strain RIO1, hits give low values",0.123 (active)
same,normalized growth,"S. cerevisiae deletion strains, locus YOR231W, strain MKK1, hits give low values",0.127 (active)
same,normalized growth,"S. cerevisiae deletion strains, locus YOR329C, strain SCD5, hits give low values",0.0982 (active)
same,normalized growth,"S. cerevisiae deletion strains, locus YPL031C, strain PHO85, hits give low values",0.102 (active)
same,normalized growth,"S. cerevisiae deletion strains, locus YPL153C, strain RAD53, hits give low values",0.136 (active)
same,normalized growth,"S. cerevisiae deletion strains, locus YPL204W, strain HRR25, hits give low values",0.116 (active)
same,normalized growth,"S. cerevisiae deletion strains, locus YPL209C, strain IPL1, hits give low values",0.179 (active)
same,normalized growth,"S. cerevisiae deletion strains, locus YPL256C, strain CLN2, hits give low values",0.174 (active)
same,normalized growth,"S. cerevisiae deletion strains, locus YPR025C, strain CCL1, hits give low values",0.119 (active)
same,normalized growth,"S. cerevisiae deletion strains, locus YPR111W, strain DBF20, hits give low values",0.32 (active)
same,normalized growth,"S. cerevisiae deletion strains, strain NNK1, hits give low values",0.93
same,normalized growth,"S. cerevisiae deletion strains, strain TSCII, hits give low values",0.106 (active)
